Screening data from PubChem BioAssay.
Sm TGR inh: qHTS Assay for the Inhibitors of Schistosoma Mansoni Peroxiredoxins | Schistosoma mansoni thioredoxin glutathione reductase (TGR), Q962Y6 | purified TGR, DTNB reduction, TNB absorbance 405 nm | Potency, µM (titrated, usually from 114 µM), for the others: top-dose activity change, negative = inhibition, actives largely listed as inhibitors | 3% of 360,000 active | AID 485364, 2010; also: potency is read from the fitted curve at half-maximal effect; % is scaled to controls: 0 for no effect and ±100 for the full control effect; nearly all actives have a fitted effect of over 60% in size
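First, TGR (20 nM dispensed) and NADPH were mixed with compound. Second, a 15 min room-temperature incubation followed. Third, further NADPH and then DTNB were added to start the reaction. Finally, TNB absorbance was monitored kinetically.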
FBPA Giardia inh: qHTS Assay for Inhibitors of Fructose-1,6-bisphosphate Aldolase from Giardia Lamblia. purified Giardia FBPA. Potency, µM (series often up to 59.6 µM), for the others: at the highest dose activity, negative = inhibition, actives largely listed as inhibitors. 0.71% of 290,000 active. A8B2U2. AID 2451, 2010; also: potency is read from the fitted curve at half-maximal effect; % is scaled to controls: 0 for no effect and ±100 for the full control effect; nearly all actives have a fitted effect of over 55% in size
Target sequence (A8B2U2 whole entry, looked up): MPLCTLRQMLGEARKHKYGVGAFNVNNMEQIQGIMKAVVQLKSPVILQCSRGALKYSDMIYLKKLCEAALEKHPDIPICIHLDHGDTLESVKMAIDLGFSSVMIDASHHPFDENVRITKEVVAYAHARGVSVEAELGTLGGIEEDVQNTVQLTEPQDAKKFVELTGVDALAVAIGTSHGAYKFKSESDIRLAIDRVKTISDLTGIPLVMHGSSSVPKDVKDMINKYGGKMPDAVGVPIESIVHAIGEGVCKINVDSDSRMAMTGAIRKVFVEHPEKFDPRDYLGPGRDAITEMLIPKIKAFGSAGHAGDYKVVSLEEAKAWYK
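Giardia FBPA (40 nM reagent) was preincubated 10 min at RT with compound (up to 57.5 uM final), then substrate plus GAPDH/TPI/NAD/arsenate coupling system with diaphorase/resazurin was added; resorufin fluorescence (525/598 nm) was read after 20 min.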
CHX counter: Cycloheximide Counterscreen for Small Molecule Inhibitors of Shiga Toxin; cell reporter, cycloheximide protein synthesis inhibition counterscreen; max response, %; 12% of 300,000 active; in the data active = max response mostly above about 13%, no sharp cut-off; inactive = mostly below about 14%; also: read at 38.3 µM for the half of the compounds with a filed dose; 0% is about no effect
Shiga inhibitor: A qHTS for Small Molecule Inhibitors of Shiga Toxin | AID 2315, 2010 | 9.2% of 290,000 active | inhibition, % at 38.7 µM | Vero cells, Shiga toxin protein synthesis inhibition reporter; in the data active = inhibition mostly above about 28%, no sharp cut-off; inactive = mostly below about 43%; also: 0% is about no effect
TbPYK inhibitor: qHTS of Trypanosoma Brucei Inhibitors; Potency, µM (doses to about 76.8 µM), for inactives: at the highest dose activity, negative = inhibition, usual class: inhibitors; TbPYK enzyme, Kinase-Glo Plus ATP luminescence, 45 min; pyruvate kinase (Trypanosoma brucei), Q57TT1; 0.12% of 410,000 active; also: potency is read from the fitted curve at half-maximal effect; % is scaled to controls: 0 for no effect and ±100 for the full control effect; nearly all actives have a fitted effect of over 50% in size
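Luminescence from Kinase-Glo Plus, added after a 45-minute room-temperature reaction, served as the end-point read-out. The enzyme and substrate were preincubated with compound before ADP (130 uM final) initiated turnover. Concentration-effect curves came from normalized qHTS data.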
LmPK inh: qHTS Assay for Inhibitors of Leishmania Mexicana Pyruvate Kinase (LmPK); Potency, µM (doses to about 57.5 µM), without a hit: at the top dose activity change, negative = inhibition, hits mostly inhibitors; Q27686; 0.37% of 290,000 active; purified LmPK, Kinase-Glo ATP luminescence, 1 h; also: potency is read from the fitted curve at half-maximal effect; % is scaled to controls: 0 for no effect and ±100 for the full control effect
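Purified LmPK (0.1 nM) converted ADP (0.1 mM) to ATP with PEP (0.5 mM) in imidazole buffer pH 7.2 with KCl and MgCl2, 1 h at room temperature. ATP was read by Kinase-Glo luminescence; data normalized to uninhibited and no-enzyme controls.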
* hit, by the source's call; ? = inconclusive; nt = no result given; + = active, no number; [ ] = dose if it differs, or a comment. The sample as a whole holds a higher share of hits than the screen did. Unless noted, calls follow the shape of the dose curve; as a rule, active = well fitted curve in the direction sought with a large enough effect; inconclusive = small, poorly fitted or top-dose-only effect, or another doubt; inactive = no such curve, though single readings can be large; an effect the other way counts as inactive or inconclusive.

SMILES	Sm TGR inh	FBPA Giardia inh	CHX counter	Shiga inhibitor	TbPYK inhibitor	LmPK inh
COc1cc2[nH]c(C(=O)Nc3ccc4c(c3)OCCO4)cc2c(OC)c1OC	5.1%	nt	39.6*	91.1*	-7.5%	2.5%
O=C(CSc1nc(C(F)(F)F)cc(=O)[nH]1)Nc1cccc2ccccc12	5.6%	nt	nt	nt	-4.2%	nt
Cc1c(O)c(=O)c2ccccc2n1C	1.5%	-4.9%[12.9 µM]	-6.3	-17.0	4.5%	-1.9%
Cc1ccc(-c2nc(CS(=O)CC(=O)NCc3ccccc3)c(C)o2)cc1 (stereo not drawn)	39.8µM*	5.3%	-5.8	-19.2	-7.3%	1.0%
O=C(Cc1ccc(F)cc1)OCN1C(=O)c2ccccc2C1=O	-17.1%	nt	-3.6	-24.1	-4.6%	-7.7%
O=C(Nc1ccncc1)Nc1ccncc1	2.6%	3.6%	8.3	-5.0	-1.9%	-2.6%
CCC(C)[C@H](NC(=O)[C@@H]1Cc2ccccc2CN1)C(=O)Nc1ccc2c(c1)OCO2 (stereo partly drawn)	-27.7%	nt	29.7*	38.5*	0.0%	-3.8%
CCC(=O)Nc1cccc(-c2cc3ccccc3oc2=O)c1	nt	-5.3%	60.6*	82.6*	-4.4%	1.5%
O=C(NCc1cccnc1)c1cccc(Cl)c1	5.0%	11.4%	-1.4	-12.0	-4.0%	0.9%
COc1ccc(-c2nc(CS(=O)CC(=O)NC3CCCCC3C)c(C)o2)cc1OC (stereo not drawn)	28.2µM*	nt	-7.4	17.5	-14.2%	-7.6%
CCOC(=O)C1CCN(C(c2ccc(C)cc2)c2c(O)cc(C)n(CCOC)c2=O)CC1 (stereo not drawn)	7.94µM*	nt	nt	nt	6.1%	nt
Cc1ccc(C)c(OCc2cc(C(=O)NC(c3ccccn3)C(F)(F)F)no2)c1 (stereo not drawn)	nt	nt	nt	nt	4.1%	nt
CC(C)C[C@@H](CSc1ccc(Br)cc1)N1CCN(CCc2ccccc2)CCC1=O	?	0.5%	9.8	-12.7	1.4%	-0.7%
c1ncc(CCCC2CCNCC2)[nH]1	nt	-19.4%	-5.4	2.1	nt	nt
CN1CCN(C(=O)c2cnn(-c3cccc(Cl)c3)c2C2CCN(C(=O)OC(C)(C)C)CC2)CC1	-2.0%	nt	nt	nt	0.1%	nt
Cc1cc(C)cc(NC(=O)c2ccccc2CC[N+](=O)[O-])c1	39.8µM*	2.2%	6.2	13.0	-3.2%	3.5%
COc1ccc(Oc2nc(-c3ccncc3)nc3ccccc23)cc1	-1.9%	-1.0%	9.5	-0.7	-3.3%	1.2%
CCN(c1ccc(OC)cc1)S(=O)(=O)c1ccc2c(c1)CC(C)N2C(=O)C1CC1 (stereo not drawn)	1.9%	-1.2%	22.5*	4.7	-3.9%	1.9%
CN(C)CCCNC(=O)c1ccc(/C=N/O)nc1	-0.3%	2.3%	35.6*	70.8	-4.5%	-4.3%
COc1ccc(C)cc1NC(=O)NNC(=O)c1ccoc1C	-11.2%	nt	+	31.0*	1.7%	-2.7%
CN(C)c1ccc(N/C=C/C(=O)c2ccccc2)cc1	-15.8%	?	27.6*	77.8*	?	5.62µM*
CC(C)c1ccc(NC(=O)NN2CCOCC2)cc1	-7.3%	7.0%	42.6*	138.2*	-3.7%	-5.3%[11.5 µM]
O=C(NCC(=O)N(c1cnc2ccccc2c1)C(C(=O)NC1CCCC1)c1ccncc1)c1ccco1 (stereo not drawn)	-19.3%	11.7%	14.9*	17.6	4.1%	-2.4%
COc1ccc(NC(c2ccccc2F)P(=O)(Oc2ccccc2)Oc2ccccc2)cc1 (stereo not drawn)	-17.8%	-13.2%	6.3	15.0	7.3%	1.4%
COc1ccc(C(=O)Nc2nnc(SCC(=O)NC3CC3)s2)cc1	-12.5%	-3.0%	39.3*	50.5*	1.7%	-4.1%
SMILES	Sm TGR inh	FBPA Giardia inh	CHX counter	Shiga inhibitor	TbPYK inhibitor	LmPK inh
CC1=Nc2ccccc2/C1=C\c1nc(-c2ccccc2)oc1O	?	-1.8%	0.4	-7.0	1.8%	3.2%
CC(=O)Nc1ccc(Oc2cnc3ccccc3n2)cc1	-5.8%	8.4%	-1.4	1.7	2.0%	0.6%
COc1cc(Nc2nc(-c3ccccc3)c3cc(C)ccc3n2)cc(OC)c1OC	39.8µM*	-21.2%	15.1	-10.7	-12.6%	2.2%
C=C1CCN(C(CC(C)C)C(=O)Nc2ccc(OC)cc2)S(=O)(=O)c2ccccc21 (stereo not drawn)	nt	-18.1%	4.8	19.2	nt	nt
Cc1cc(NC(=O)C(C)C)ncc1NC(=O)c1ccccn1	nt	-12.8%	30.1*	129.2*	-13.1%	-9.9%
COC(=O)C1=CO[C@@H](C)[C@@H]2CN3CCc4c([nH]c5ccccc45)[C@@H]3C[C@H]12	nt	?	-1.8	23.1	nt	nt
CC(C)(C)OC(=O)N1CCC(c2c(C(=O)NC3CCCCC3)cnn2-c2cccc(Cl)c2)CC1	0.1%	nt	nt	nt	-0.5%	nt
O=C(CN1C(=O)C2C3C=CC(C3)C2C1=O)Nc1ccc2c(c1)OCCO2 (stereo not drawn)	-22.0%	1.0%	17.4	60.0*	-2.4%	3.6%
Cc1ccc(Nc2nc(/N=C/N(C)C)n[nH]2)cc1C	-116.3%	-0.3%	51.0*	85.9*	-0.8%	-7.3%
O=C(Cc1ccc(-c2ccccc2)cc1)Nc1ncccc1O	-13.0%	-15.7%	37.2*	79.9*	-1.4%	2.6%
CC1CN(C(NC(=O)C(C)(C)C)C(Cl)(Cl)Cl)CC(C)O1 (stereo not drawn)	35.5µM*	0.9%	-1.1	-2.7	-4.5%	0.2%
COc1ccc(OCC(=O)Nc2cc3oc4ccccc4c3cc2OC)cc1	-9.1%	2.6%	-1.5	-11.3	1.1%	-4.0%
CSc1ccc(CCNC(=O)Cn2nc(C)n3c(cc4sccc43)c2=O)cc1	2.3%	nt	nt	nt	-0.8%	nt
N#Cc1nc(-c2ccc(OCc3ccccc3)cc2)oc1NCCCn1ccnc1	-5.7%	7.4%	-1.1	11.3	-4.1%	11.8%
CC(=O)N1CCN(c2ccc(NC(=O)c3ccc([N+](=O)[O-])cc3)cc2)CC1	-3.6%	5.3%	-0.6	10.2	0.2%	-0.4%
NC(=O)NCCCC(=O)OCC(=O)c1ccc2ccccc2c1	4.4%	0.4%	21.4*	22.6	-0.2%	4.7%
COc1ccc(-c2nc(CSCC(=O)NCCc3ccccc3)c(C)o2)cc1	?	nt	nt	nt	4.2%	nt
N#C/C(=C\c1ccc(F)c(Br)c1)C(=O)NC1CC1	5.3%	nt	29.9*	42.1*	-5.5%	2.9%
O=C(/C=C/Nc1ccccc1)c1ccc(Cl)cc1Cl	19.5%	5.2%	41.7*	97.5*	-0.1%	-11.7%
N#Cc1ncc(-c2ccc3c(c2)OCCOCCOCCOCCO3)nc1C#N	-15.5%	-0.9%	0.4	15.3	-2.0%	-1.9%
Cc1cc(N(C)Cc2ccccc2)nc2cc(O)ccc12	2.6%	-0.4%	19.9*	44.0*	3.3%	6.2%
Cc1nnc(NC(=O)c2ccc(S(=O)(=O)N(C)c3ccccc3)cc2)s1	-8.5%	nt	nt	nt	1.0%	nt
c1ccc2c(c1)nnn2-c1ncnc2sc3c(c12)CCCC3	12.6%	13.5%	14.4*	28.0	-4.0%	-1.8%
O=[N+]([O-])c1cnc2nc(-c3ccncc3)nn2c1O	-0.9%	-0.6%	-2.8	-23.0	-10.6%	12.6µM*
